Screening results as filed in PubChem.
Shown are actives, neighbours in structure and some others; about 3.4% of the full set was active somewhere.
MITF primary – inhibitors of human MITF. O75030. AlphaScreen MITF homodimerization, bead proximity signal. inhibition, % at 2.6 µM. actives 0.91% (n = 650,000). AID 1259374; in the data active = inhibition above about 50%;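 note: 0% = vehicle wells with protein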
Target sequence (O75030 whole entry, looked up): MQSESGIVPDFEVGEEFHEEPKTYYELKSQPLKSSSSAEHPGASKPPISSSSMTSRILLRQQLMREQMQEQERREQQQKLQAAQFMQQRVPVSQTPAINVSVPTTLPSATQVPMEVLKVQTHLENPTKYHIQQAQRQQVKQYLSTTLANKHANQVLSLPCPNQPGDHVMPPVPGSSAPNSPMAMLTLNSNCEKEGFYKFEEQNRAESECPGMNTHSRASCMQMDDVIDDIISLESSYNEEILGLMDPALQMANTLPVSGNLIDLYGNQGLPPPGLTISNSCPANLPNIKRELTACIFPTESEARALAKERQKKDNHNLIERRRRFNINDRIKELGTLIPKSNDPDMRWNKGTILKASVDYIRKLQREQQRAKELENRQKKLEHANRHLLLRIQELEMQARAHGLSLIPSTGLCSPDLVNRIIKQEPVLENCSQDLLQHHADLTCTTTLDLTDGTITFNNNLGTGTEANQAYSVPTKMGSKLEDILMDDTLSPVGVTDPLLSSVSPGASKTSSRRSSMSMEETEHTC
TEAD-YAP block – TEAD-YAP interaction inhibition; HEK-TIYL cells, TEAD-Gal4/YAP UAS-luciferase luminescence; inhibition, % at 9.12 µM; actives 1.4% (n = 640,000); AID 1259422; in the data active = inhibition above about 32%;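 note: 0% = median of test compound wells and 100% = reference inhibitor wells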
FBW7 activator – human FBW7 E3 ligase activation, primary screen. Q969H0. AlphaScreen FBW7–phospho-cyclin E peptide binding, activator screen. actives 0.13% (n = 650,000). normalized activity (activation), % at 26.1 µM. AID 1259310; in the data active = normalized activity above about 1.9%;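 note: purified mutant Fbw7 with reduced substrate affinity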
GPR151 activ – activators of human GPR151. actives 1% (n = 650,000). AID 1508602. Q8TDV0. activation, % at 11.2 µM. PathHunter beta-arrestin GPR151 cells, luminescence; in the data active = activation above about 4.9%;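 note: 0% = median of compound wells and 100% = cells with positive control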
* hit, by the source's call.

How did COc1ccc(S(=O)(=O)Nc2ccc3c(c2)CCCN3C(C)=O)c(OC)c1 do in these assays?
MITF primary: 11.8; TEAD-YAP block: 7.2; FBW7 activator: -0.1; GPR151 activ: 1.1

Results for c1cc(Nc2ccc3nc[nH]c3c2)cc(Nc2ccc(N3CCOCC3)cc2)n1 ?
MITF primary: 23.8; TEAD-YAP block: 0.9; FBW7 activator: -0.2; GPR151 activ: 0.8

How did CCCCCCNC(CC(=O)Nc1ccc(CC)cc1)C(=O)O (stereo not given) do in these assays?
MITF primary: -14.2; TEAD-YAP block: -10.7; FBW7 activator: -0.1; GPR151 activ: -1.6

What do the screens show for `Cc1cc(C)cc(N(C(C)C(=O)Nc2ccccc2C(=O)NCC(C)C)S(C)(=O)=O)c1` (stereo not given)?
MITF primary: 2.9; TEAD-YAP block: 1.8; FBW7 activator: 0.1; GPR151 activ: 0.5

Results for Cc1cc(=O)[nH]c(SCC(=O)Nc2ccc(Br)cn2)n1 ?
MITF primary: 13.3; TEAD-YAP block: -1.9; FBW7 activator: 0.1; GPR151 activ: -1.5

How did Cc1ccc(C(=O)Nc2ccc3c(c2)OCCO3)c(C)c1 do in these assays?
MITF primary: 2.0; TEAD-YAP block: 88.9*; FBW7 activator: -0.1; GPR151 activ: -5.1

What do the screens show for `CCCOc1ccc(C2C(C(=O)OC)=CN(CCC)C=C2C(=O)OC)cc1`?
MITF primary: 5.9; TEAD-YAP block: -5.4; FBW7 activator: 3.0*; GPR151 activ: 2.2

Results for NC(=O)c1ccc(NC(=O)COC(=O)Cn2cnc3ccccc32)cc1 ?
MITF primary: -15.3; TEAD-YAP block: 3.2; FBW7 activator: -0.2; GPR151 activ: 1.2

Results for c1ccc(-c2ncn(-c3ccc(Nc4cc(-c5cccc(N6CCOCC6)c5)ccn4)cc3)n2)nc1 ?
MITF primary: 11.9; TEAD-YAP block: 78.2*; FBW7 activator: -0.5; GPR151 activ: 0.4

Results for COc1cccc(N2CCN(C(=O)c3[nH]c(C)c(C(C)=O)c3C)CC2)c1 ?
MITF primary: 1.6; TEAD-YAP block: 40.1*; FBW7 activator: -0.3; GPR151 activ: 1.9

How did CN(CC(=O)Nc1ccc(F)cc1)C(=O)CCl do in these assays?
MITF primary: 16.1; TEAD-YAP block: 42.4*; FBW7 activator: 0.0; GPR151 activ: -2.8

How did CCC(=O)NNC(=O)CSc1nc2c(c(=O)n(C)c(=O)n2C)n1CC do in these assays?
MITF primary: -11.1; TEAD-YAP block: 3.6; FBW7 activator: -0.2; GPR151 activ: 0.6

Results for CCOC(=O)n1c(SCC(=O)N(C)C)nc2ccccc21 ?
MITF primary: -2.6; TEAD-YAP block: 3.5; FBW7 activator: 0.3; GPR151 activ: -0.9

How did O=C(/C=C/c1cccs1)Nc1ccc(Cl)c2ncsc12 do in these assays?
MITF primary: -9.8; TEAD-YAP block: 87.0*; FBW7 activator: 0.1; GPR151 activ: 1.1

Results for O=C(Cn1ccc2ccccc21)N1CCC(Cn2cnc3ccccc32)CC1 ?
MITF primary: -0.8; TEAD-YAP block: -8.4; FBW7 activator: -0.3; GPR151 activ: -0.4

Results for COc1ccc(/C=N/Nc2ncccc2[N+](=O)[O-])c(OC)c1 ?
MITF primary: 12.9; TEAD-YAP block: 69.3*; FBW7 activator: -0.7; GPR151 activ: -9.1

What do the screens show for `CCOc1cc(/C=N/NC(=O)c2cc(C(C)C)[nH]n2)ccc1O`?
MITF primary: 6.5; TEAD-YAP block: 6.2; FBW7 activator: 0.1; GPR151 activ: -1.3

Results for CC(=O)N1CCc2c(sc(NC(=O)/C=C/c3ccc([N+](=O)[O-])cc3)c2C#N)C1 ?
MITF primary: 1.9; TEAD-YAP block: 2.1; FBW7 activator: 0.2; GPR151 activ: 0.4

Results for O=C(CCl)Nc1ccc(Cl)c(C(F)(F)F)c1 ?
MITF primary: -1.1; TEAD-YAP block: 39.5*; FBW7 activator: 0.2; GPR151 activ: 1.7

What do the screens show for `Nc1ccc2cc(S(=O)(=O)O)cc(O)c2c1`?
MITF primary: 77.1*; TEAD-YAP block: -2.1; FBW7 activator: -1.9; GPR151 activ: -0.5

How did COc1ccccc1N1C(=O)NC(=O)/C(=C\c2ccc(O)c(O)c2)C1=O do in these assays?
MITF primary: 56.0*; TEAD-YAP block: -2.9; FBW7 activator: -0.2; GPR151 activ: -0.7

How did Fc1ccc(CSc2nn3cnnc3s2)cc1 do in these assays?
MITF primary: 8.2; TEAD-YAP block: 58.0*; FBW7 activator: 0.7; GPR151 activ: -1.4

What do the screens show for `Brc1cccc(Nc2nc3nonc3nc2NCc2ccco2)c1`?
MITF primary: -4.3; TEAD-YAP block: 87.1*; FBW7 activator: 0.6; GPR151 activ: 0.2

What do the screens show for `Cc1ccc(C)c(OCC(=O)Nc2nccs2)c1`?
MITF primary: 12.1; TEAD-YAP block: -13.5; FBW7 activator: -0.2; GPR151 activ: -2.0

What do the screens show for `CC(C)CCC1=NN(C(=O)C(=O)NCCc2ccccc2)C(O)(C(F)(F)F)C1` (stereo not given)?
MITF primary: 9.6; TEAD-YAP block: -8.2; FBW7 activator: -0.1; GPR151 activ: 0.9

Results for CC1C2CCCN2CCN1Cc1c(F)cccc1F (stereo not given) ?
MITF primary: 12.5; TEAD-YAP block: 2.3; FBW7 activator: 0.9; GPR151 activ: 1.2

What do the screens show for `CN1CCN(Cc2cc(COCc3ccccc3)c3cccnc3c2O)CC1`?
MITF primary: 100.5*; TEAD-YAP block: 73.8*; FBW7 activator: -1.2; GPR151 activ: -0.6

What do the screens show for `O=P1(Nn2cnnc2)C=C(c2ccccc2)SC(c2ccccc2)=C1`?
MITF primary: -1.2; TEAD-YAP block: -8.1; FBW7 activator: 0.0; GPR151 activ: -0.3

What do the screens show for `CC(C)(C)c1ccc(-c2ccc(OCCN3CCCC3=O)nc2)cc1`?
MITF primary: 6.8; TEAD-YAP block: 52.0*; FBW7 activator: -0.3; GPR151 activ: 1.2

Results for Cc1noc(/C=C/c2cccs2)c1S(=O)(=O)N1CCCC(C(=O)N2CCCC2)C1 (stereo not given) ?
MITF primary: -2.2; TEAD-YAP block: -6.4; FBW7 activator: -0.5; GPR151 activ: 0.1

Results for Fc1cc(-c2nc(Nc3ccc(-n4cnc(-c5ccccn5)n4)cc3)ncc2F)cc(N2CCOCC2)c1 ?
MITF primary: 14.4; TEAD-YAP block: 58.4*; FBW7 activator: 0.2; GPR151 activ: 0.4

Results for COCC(C)n1c(C)cc(C(=O)COC(=O)c2cccc(C)c2C)c1C (stereo not given) ?
MITF primary: 7.3; TEAD-YAP block: 46.5*; FBW7 activator: -0.1; GPR151 activ: -0.5

What do the screens show for `CSc1ccc2nc(N3CCN(C(=O)c4c(C)cnn4C)CC3)sc2c1`?
MITF primary: -21.7; TEAD-YAP block: 43.6*; FBW7 activator: 0.2; GPR151 activ: -0.1

How did O=C(Nc1ccc(Oc2ccc(Oc3ccc(NC(=O)c4cccc(F)c4)cc3)cc2)cc1)c1cccc(F)c1 do in these assays?
MITF primary: 1.2; TEAD-YAP block: -3.3; FBW7 activator: 0.1; GPR151 activ: 3.9

What do the screens show for `COc1cccc(NC(=O)c2cc([N+](=O)[O-])ccc2Cl)c1`?
MITF primary: -23.4; TEAD-YAP block: 19.3; FBW7 activator: 0.1; GPR151 activ: -0.1

How did C=CCOc1ccccc1/C=N/n1nnnc1N do in these assays?
MITF primary: 7.8; TEAD-YAP block: 18.9; FBW7 activator: 0.9; GPR151 activ: 2.6

Results for CCS(=O)(=O)c1ncc(Cl)c(C(=O)Nc2ccc(C)c(C)c2)n1 ?
MITF primary: -4.7; TEAD-YAP block: 35.2*; FBW7 activator: -0.2; GPR151 activ: -1.8

What do the screens show for `O=C1NC(=S)N(Cc2ccco2)C(=O)/C1=C\N1CCOCC1`?
MITF primary: 74.8*; TEAD-YAP block: -5.9; FBW7 activator: -0.2; GPR151 activ: -0.9
